# Only some compounds are listed: those with a hit (about 4.8% of all), similar ones and a draw of the others.
# S2 tox = reduces viability in counter-screen for ATXN expression inhibitors; S2 cells (HEK-293 line with an ATXN2-luciferase reporter) viability, CellTiter-Fluor protease fluorescence, 24 h; Potency, µM (top dose mostly 56.7 µM), usual class: cytotoxic; actives 0.49% (n = 400,000); also: potency is read from the fitted curve at half-maximal effect; nearly all actives have a fitted effect of over 40% in size
# USP2a block = blocks human ubiquitin-specific protease USP2a | actives 0.01% (n = 330,000) | USP2 core, Ub-CHOP2 coupled fluorogenic reporter, 485/531 | Potency, µM (doses to about 38.3 µM), inactives show at the highest dose activity change, negative = inhibition, actives largely listed as inhibitors | AID 463254;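 also: potency is read from the fitted curve at half-maximal effect; plate controls were DMSO wells for no effect and full inhibition by NEM control for full effect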
#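 Cell-free coupled assay: 10nM USP2 core preincubated 30min RT with compound in Tris-HCl pH 8.0/CaCl2/CHAPS buffer, then 25nM Ub-CHOP2 and 25nM reporter substrate; fluorescence (Ex 485/Em 531) read after 60min RT, normalized to NEM inhibition, concentration-response curves fitted.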
# USP1 inh = inhibitors of human USP1/UAF1 deubiquitinase; O94782; recombinant USP1/UAF1, Ub-Rhodamine cleavage fluorescence; Potency, µM (series often up to 57.1 µM), for inactives: at the highest dose activity change, negative = inhibition, hits mostly inhibitors; actives 0.23% (n = 390,000); also: potency is read from the fitted curve at half-maximal effect; % is scaled to controls: 0 for no effect and ±100 for the full control effect; nearly all actives have a fitted effect of over 60% in size
# Target sequence (O94782 whole entry, looked up): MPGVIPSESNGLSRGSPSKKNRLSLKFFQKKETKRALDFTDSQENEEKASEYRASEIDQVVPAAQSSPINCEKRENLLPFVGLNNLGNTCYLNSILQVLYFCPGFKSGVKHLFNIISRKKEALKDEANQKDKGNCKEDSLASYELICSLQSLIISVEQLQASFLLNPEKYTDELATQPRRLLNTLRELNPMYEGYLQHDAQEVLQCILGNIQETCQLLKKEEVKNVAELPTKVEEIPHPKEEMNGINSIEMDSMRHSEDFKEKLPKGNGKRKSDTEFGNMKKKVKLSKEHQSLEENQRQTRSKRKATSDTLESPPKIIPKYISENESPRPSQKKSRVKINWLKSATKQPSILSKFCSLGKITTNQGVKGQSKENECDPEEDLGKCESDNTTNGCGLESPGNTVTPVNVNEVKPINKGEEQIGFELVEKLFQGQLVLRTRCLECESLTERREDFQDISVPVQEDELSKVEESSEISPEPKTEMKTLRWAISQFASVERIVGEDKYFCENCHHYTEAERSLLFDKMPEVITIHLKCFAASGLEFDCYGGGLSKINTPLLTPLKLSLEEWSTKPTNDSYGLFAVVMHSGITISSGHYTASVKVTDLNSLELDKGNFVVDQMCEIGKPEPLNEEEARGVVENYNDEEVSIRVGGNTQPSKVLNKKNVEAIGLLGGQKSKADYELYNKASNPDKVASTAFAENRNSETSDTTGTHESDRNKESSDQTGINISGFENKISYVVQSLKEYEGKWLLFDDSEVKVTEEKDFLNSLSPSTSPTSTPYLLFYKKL
#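 In this screen, compounds sit with the deubiquitinase complex (1nM) for 15 min at room temperature before Ub-Rho is added at 150nM final. Fluorescence rise is then followed for 6 reads every 60 seconds.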
# IL-1B inflam inh = inflammasome signaling inhibition, IL-1 beta readout; THP-1 LPS/ATP IL-1B secretion, AlphaLISA, 16 h; hits give low values; activity change, % at 57.5 µM; actives 4.7% (n = 360,000); AID 743279; in the data active = activity change below about -50%; inconclusive = mostly about -30% to -49%; also: % is scaled to controls: 0 for no effect and ±100 for the full control effect
#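 Secreted IL-1B measured by AlphaLISA bead assay after 16 h compound exposure of THP-1 cells; compounds (final up to 57.5 uM) added 1 h before LPS (250 ng/mL) and ATP (1.25 mM) stimulation; lower signal means less secretion.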
# ATXN2 expr inh = reduces ATXN2 reporter expression in HEK-293 cells; HEK-293 ATXN2-luciferase reporter, luminescence, 24 h; Potency, µM (series often up to 57 µM), for inactives: top-dose activity change, negative = inhibition, most hits filed as inhibitors; actives 0.72% (n = 360,000); AID 1745845; also: potency is read from the fitted curve at half-maximal effect; % is scaled to controls: 0 for no effect and ±100 for the full control effect; nearly all actives have a fitted effect of over 55% in size
#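 qHTS (up to 57 uM final) was run with 24 h compound exposure of reporter cells at 37 °C. Each well was multiplexed: SteadyGlo luminescence measured ATXN2-luciferase expression after a fluorogenic Gly-Phe-AFC viability readout (25 uM final).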
# An asterisk follows results filed as active; i = inactive; ? = inconclusive; / = no result shown; [ ] = another dose, or the depositor's remark. Unless noted, calls follow the shape of the dose curve; as a rule, active = well fitted curve in the direction sought with a large enough effect; inconclusive = small, poorly fitted or top-dose-only effect, or another doubt; inactive = no such curve, though single readings can be large; an effect the other way counts as inactive or inconclusive.
SMILES,S2 tox,USP2a block,USP1 inh,IL-1B inflam inh,ATXN2 expr inh
COc1cccc(CN(C(=O)/C=C/c2ccc(Cl)cc2)C2CCS(=O)(=O)C2)c1 (stereo not given),?,-3%,-18%,-58*,-33%
Cc1ccccc1NC(=O)c1sc(Cl)nc1C,i,2%,-8%,-17,-19%
O=C(Cc1cc(=O)[nH][nH]1)N/N=C/c1c(F)cccc1Cl,i,-2%,-10%,-10,29%
Cc1cc(C)n2nc(-c3ccc(Cl)cc3)cc2n1,i,0%,-3%,29,/
COc1ccc(CCNC(=O)c2ccc(Cn3c(=O)c4ccccc4n(Cc4cccc(F)c4)c3=O)cc2)cc1OC,28µM*,/,-14%,/,?
CCCS(=O)(=O)NC(=O)C1(C)CCN(C(=O)c2ccccc2OC(C)=O)C1 (stereo not given),i,/,/,-13,-3%
CCCCCCCCC(c1nc2ccccc2[nH]1)N1CCN=C1c1cc2ccccc2[nH]1 (stereo not given),?,/,/,-66*,?
CC(=O)O[C@H]1[C@H](O)[C@H](Oc2c(O)c(C)c3c4c2[C@@H](C)CC[C@@H]4[C@@H](C)C[C@H]3C=C(C)C)O[C@@H](C)[C@H]1O,?,?,-9%,-77*,?
COc1cccc(N(CC(=O)NC2CCCCC2)C(=O)c2snc(C(N)=O)c2N)c1,i,0%,-2%,-61*,-3%
O=C1c2sc3nc4n(c(=O)c3c2CCC1Br)CCCCC4 (stereo not given),?,-2%,-18%,-93*,18%
COc1ccc(C2CC(c3ccccc3)=NN2C(=O)c2cccs2)cc1 (stereo not given),i,-5%,-13%,-23,42%
Cc1ccc(C(O)c2ncc(-c3ccccc3Cl)[nH]2)cc1 (stereo not given),i,/,/,9,29%
COc1ccc2c(c1)[C@H]1[C@H](CO2)[C@H](c2ccccc2)[C@]2(C)C(=O)Nc3ccc(Cl)cc3C(=O)N12,i,/,?,-54*,-5%
C=C1[C@@H](O)[C@@H]2O[C@]3(CC[C@H](/C=C/[C@@H](C)[C@@H]4CC(C)=CC5(O[C@H](C[C@@](C)(O)C(=O)OC)CC[C@H]5O)O4)O3)CC[C@H]2O[C@@H]1[C@@H](O)C[C@H](C)[C@H]1OC2(CCCCO2)CC[C@H]1C (stereo not given in full),?,4%,-2%,-2,?
CC(C=CC1=C(C)CCCC1(C)C)=CC=CC(C)=CC(=O)Nc1ccc(O)cc1,/,/,/,/,50µM*
CC(=O)c1ccc(-c2c(CCO)sc3ccccc23)cc1,i,/,/,23,38%
O=C(Nc1ccccc1N1CCOCC1)c1cnccn1,i,-1%,-18%,-9,/
CCOC(=O)N1CCN(c2nc3c(C)cccn3c(=O)c2C=O)CC1,i,3%,-3%,4,-6%
CCCCCOc1ccc(Cn2c(=O)oc3ccccc32)cc1,i,/,8%,/,12%
CCCN(CCC)CCN1C(=O)C2C(C(=O)Nc3ccc(C)cc3)C3C=CC2(O3)C1C(=O)NC1CCCCC1 (stereo not given),i,0%,-8%,?,-21%
C[C@@H]1COC(=O)[C@H](Cc2ccc(F)cc2)CC/C=C\C[C@@H](CC(=O)NCCO)C(=O)N1,i,-1%,-9%,19,12%
CCc1ccc2[nH]c(=O)c(CN(Cc3ccccc3)Cc3nnnn3Cc3ccco3)cc2c1,?,-11%,-32%,-54*,-10%
Cn1cc(C2NC(=O)c3ccccc3N2)c2ccccc21 (stereo not given),?,/,-18%,29,11%
CN(C)CC/C=C1/c2ccc(F)cc2Sc2ccc(Cl)cc21,?,/,-16%,-85*,?
O=C(N/N=C\c1ccc(-c2ccc([N+](=O)[O-])cc2)o1)c1ccc2c(c1)OCO2,?,2%,-22%,4,-5%
SMILES,S2 tox,USP2a block,USP1 inh,IL-1B inflam inh,ATXN2 expr inh
CN(CCOc1ccccc1Cl)Cc1ccccc1,i,-2%,-10%,-20,3%
Cc1cccc(N2CCN(C(=O)c3ccc4c(Cl)c5c(nc4c3)CCCC5)CC2)c1C,i,/,-5%,/,-21%
C/C(=N\NC(=O)c1ccccc1Cl)c1ccccn1,?,3%,-17%,117,/
CCCS(=O)(=O)c1c(S(=O)(=O)CCC)c2cc(-c3ccncc3)ccn2c1C(=O)OC,/,1%,-8%,-69*,53%
CC1(C(=O)NS(=O)(=O)c2cccs2)CCN1C(=O)c1ccco1 (stereo not given),i,/,/,-9,-1%
CN(C)CCCN=c1cc(-c2ccccc2)oc2ccc(Cl)cc12,i,4%,-12%,-50*,-21%
O=C(O)c1cccc(/C=C2/C[C@@H]3[C@@H](/C=C/[C@@H](O)C4CCCCC4)[C@H](O)C[C@@H]3O2)c1,i,/,/,/,/
CCCc1nnc(NC(=O)c2nc(S(=O)(=O)Cc3cccc(C)c3)ncc2Cl)s1,/,4%,-24%,?,?
Cn1ccsc1=NC(=O)c1ccc(Cl)c([N+](=O)[O-])c1,?,1%,-17%,16,/
O=c1oc2cc(O)c(Cl)cc2c2ccccc12,i,2%,-13%,0,-7%
O=C1[C@H]2[C@H](C=CC[C@H]2C(=O)N2CCN(c3ccccc3)CC2)CCN1Cc1ccc(Cl)c(Cl)c1,?,/,?,-51*,?
O=C(OCc1ccc(F)cc1)c1ccc2c(c1)-c1ccccc1C2=O,i,-2%,-11%,0,57%
Cc1cc(C)c2nc(NNC(=O)c3cc(=O)c4ccccc4o3)sc2c1,i,3%,28µM*,-12,8%
Cc1cc(C(=O)Nc2ccc(Nc3ccccc3)cc2)ccc1[N+](=O)[O-],i,3%,-27%,-65*,2%
O=C(NCc1cccc(Br)c1)c1cnn(-c2ccc(F)cc2)c1-n1cccc1,?,/,-15%,/,-22%
O=C(Nc1ccc(Cl)cc1)C(Cl)C(=O)c1ccccc1 (stereo not given),i,2%,?,?,-4%
CN(C)S(=O)(=O)c1cccc(NC(=O)/C=C/c2ccc(S(=O)(=O)N3CCOCC3)cc2)c1,i,2%,-21%,3,-16%
COc1ccc2oc(C(=O)OCC(=O)N3CCC(C)CC3)c(C)c2c1,i,-1%,-20%,-55*,4%
CCN(CC)CCCN(C(=O)c1ccco1)c1nc(-c2ccc(C)cc2)cs1,?,1%,-15%,-85*,-16%[11.3 µM]
O=C(/C=C/c1ccccc1)NCCSCc1ccc(Cl)cc1,i,1%,-19%,10,-12%
N#C/C(=N\Nc1cccc(C(F)(F)F)c1)C(=O)c1csc(-c2cccnc2)n1,25µM*,0%,?,23,?
O=C(O)CCc1ccc(-c2ccc(Br)cc2)o1,i,1%,-19%,-65*,18%
O=C(NC1=NCCS1)c1cc(-c2cccs2)nc2ccccc12,i,-14%,-3%,-64*,-16%
Cc1ccc2[nH]c3c(NCCN4CCOCC4)ncnc3c2c1,i,-1%,-14%,-5,-23%

# Screening data (PubChem)
